SW480 rereplic: A quantitative high throughput screen for small molecules that induce DNA re-replication in SW480 colon adenocarcinoma cells; SW480 DNA re-replication, Hoechst DNA content imaging, 48 h; Potency, µM (top dose mostly 46.1 µM), usual class: activators; 1.8% of 340,000 active; AID 624297, 2012; note: nearly all actives have a fitted effect of over 55% in size
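Treated cells incubate 48 hr (37 C, 5% CO2), are stained 40 min with Hoechst, and nuclear fluorescence is enumerated; a rise in nuclei with high DNA signal marks re-replication.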
KB-3-1 cytotox: qHTS assay for MDR1-selective chemotherapeutics: Primary screen using the parental adenocarcinoma cell KB-3-1. KB-3-1 viability, CellTiter-Glo ATP luminescence, 72 h. Potency, µM (highest dose often 46.1 µM), hits mostly cytotoxic. 1.4% of 400,000 active. AID 1347075, 2019; note: nearly all actives have a fitted effect of over 60% in size
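Screening of KB-3-1 cells (DMEM, 10% FBS, phenol-red free) ran from lowest to highest compound concentration; after 72 h at 37 °C viability was read luminescently and curves fitted.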
KB-V1 cytotox: qHTS assay for MDR1-selective chemotherapeutics: Primary screen using the drug-selected MDR subline cells KB-V1. 3.4% of 400,000 active. Potency, µM (doses to about 46.1 µM), hits mostly cytotoxic. KB-V1 MDR cells viability, CellTiter-Glo, 72 h; note: nearly all actives have a fitted effect of over 60% in size
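Luminescent ATP read-out (CellTiter-Glo, 10 min) measures survival of drug-selected KB-V1 MDR cells after 72 h, 37 degrees C compound exposure. Medium: phenol-red-free DMEM, 10% FBS. Values from fitted concentration-response curves.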
PTAP TSG101 blk: qHTS Assay for Iinhibitors of HIV-1 Budding by Blocking the Interaction of PTAP/TSG101. Tumor susceptibility gene 101 protein (Homo sapiens), Q99816. Fluorescence polarization, FITC-PTAP peptide / Tsg101 binding. Potency, µM (doses to about 115 µM), usual class: inhibitors. 340,000 tested, under 10 active. AID 493005, 2010; active = well fitted inhibition curve with a large enough effect in the main read-out, with a control signal flat, not every such curve was filed as active; inconclusive = small, poorly fitted or top-dose-only effect, or effect the other way, or a change in a side signal; inactive = no such curve, though single readings can be large or run the other way
Target sequence (Q99816 whole entry, looked up): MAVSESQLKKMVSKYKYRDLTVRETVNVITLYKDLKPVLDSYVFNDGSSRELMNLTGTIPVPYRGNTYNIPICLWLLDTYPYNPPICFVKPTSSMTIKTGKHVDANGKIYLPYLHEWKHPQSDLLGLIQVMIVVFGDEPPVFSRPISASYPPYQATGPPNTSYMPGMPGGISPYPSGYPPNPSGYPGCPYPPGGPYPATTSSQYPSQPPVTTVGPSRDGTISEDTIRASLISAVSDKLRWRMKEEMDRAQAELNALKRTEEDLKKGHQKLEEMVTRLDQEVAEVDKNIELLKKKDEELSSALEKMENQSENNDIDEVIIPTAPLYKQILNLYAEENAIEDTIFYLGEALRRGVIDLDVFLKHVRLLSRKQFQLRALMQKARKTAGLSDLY
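Steps: Tsg101 binding domain dispensed (10 uM final), compounds pinned in DMSO, FITC-labeled PTAP-motif peptide added (50 nM final); after 20 min binding at room temperature, polarization measured.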
MCF10A rerep: A quantitative high throughput screen for small molecules that induce DNA re-replication in MCF 10a normal breast cells. 2.9% of 350,000 active. MCF 10A DNA re-replication, Hoechst nuclear intensity, 48 h. Potency, µM (series often up to 46.1 µM), usual class: activators. AID 624296, 2012; note: nearly all actives have a fitted effect of over 50% in size
PINK1 expr mod: A Quantitative High throughput Screen to Identify Chemical Modulators of PINK1 Expression | 0.2% of 410,000 active | PINK1 immunofluorescence, high-content cytometry, 24 h | AID 624263, 2012 | Potency, µM (doses to about 76.6 µM), hits mostly activators; active = well fitted activation curve with a large enough effect; inconclusive = small, poorly fitted or top-dose-only effect; cell line not stated here; note: nearly all actives have a fitted effect of over 65% in size
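Decision-based qHTS: stable cells, 24 h exposure to five compound concentrations, CCCP as control. Fixed cells stained for PINK1 plus nuclear, mitochondrial and cell markers, cytometer read.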
Of the large screens only hits and unclear results are named; the others gave an inactive call. Shown are actives, neighbours in structure and some others; about 6.8% of the full set was active somewhere. Unless noted, calls come from the whole dose curve; as a rule, active = well fitted curve in the direction sought with a large enough effect; inconclusive = small, poorly fitted or top-dose-only effect, or another doubt; inactive = no such curve, though single readings can be large; an effect the other way counts as inactive or inconclusive.

Cc1ccc(C(=O)COC(=O)c2ccc3c(c2)C(=O)N(c2cccc4ncccc24)C3=O)cc1C	MCF10A rerep 16.4µM
CCOC(=O)C1=C(C)NC(=S)NC1c1ccc(-c2ccc(Cl)cc2)o1 (stereo not drawn)	KB-3-1 cytotox inconclusive, KB-V1 cytotox 8.2µM, MCF10A rerep inconclusive
CCOC(=O)C1CCN(Cc2ccc(OC)c(C)c2OC)CC1	KB-V1 cytotox inconclusive
CCc1ccc(NC(=O)C2CCCN(S(=O)(=O)c3c(C)noc3/C=C/N(C)C)C2)cc1 (stereo not drawn)	none (no result: SW480 rereplic, KB-3-1 cytotox, KB-V1 cytotox, PTAP TSG101 blk, MCF10A rerep)
COc1ccc(-c2nc3c(C(=O)NCCN(C)C)cccc3c3ccccc23)cc1	SW480 rereplic inconclusive, KB-3-1 cytotox inconclusive, KB-V1 cytotox 2.31µM, MCF10A rerep inconclusive
CN(C)c1cccc(N2CCN(c3nn4c(=O)c5ccccc5nc4s3)CC2)c1	none (no result: SW480 rereplic, PTAP TSG101 blk, MCF10A rerep, PINK1 expr mod)
COC(=O)c1ccccc1NC(=S)N(Cc1ccc2c(c1)OCO2)Cc1cc2cc(OC)ccc2[nH]c1=O	KB-V1 cytotox 18µM, MCF10A rerep inconclusive (no result: SW480 rereplic)
Cc1ccc2[nH]c(C(=O)N/N=C/c3ccccc3C(=O)O)c(-c3ccccc3)c2c1	SW480 rereplic inconclusive, MCF10A rerep inconclusive
Cc1c(Cl)cccc1NC(=O)COCc1cc(-c2ccc3c(c2)OCO3)on1	none (no result: SW480 rereplic, PTAP TSG101 blk, MCF10A rerep)
COc1ccc2c(c1)C1=NN(/C(C)=C/C(C)=O)C(c3ccc(F)cc3)C1CC2 (stereo not drawn)	KB-V1 cytotox 20.6µM, MCF10A rerep inconclusive
Cc1cc(C)n(Cc2ccc(F)cc2)c(=O)c1C#N	KB-V1 cytotox inconclusive
CC(C)c1cc(C(=O)NC(C)c2ccccc2)no1 (stereo not drawn)	none (no result: SW480 rereplic, PTAP TSG101 blk, MCF10A rerep)
CCOc1ccc(S(=O)(=O)N(CC(=O)N/N=C/c2ccc(-c3ccc([N+](=O)[O-])cc3)o2)c2ccccc2)cc1	SW480 rereplic 21µM, KB-3-1 cytotox inconclusive, KB-V1 cytotox inconclusive, MCF10A rerep 0.82µM
Cc1ccc2nc(-c3ccc(SCC(=O)N4CCc5ccccc54)nc3)[nH]c2c1	SW480 rereplic inconclusive, KB-3-1 cytotox inconclusive, KB-V1 cytotox 4.11µM, MCF10A rerep inconclusive
CCCCCCc1cc2cc(C(=O)Nc3ccc(OC)cc3)c(=O)oc2cc1O	SW480 rereplic 14.6µM, KB-3-1 cytotox 8.2µM, KB-V1 cytotox 8.2µM, MCF10A rerep 0.731µM, PINK1 expr mod 39.8µM
CC(=O)N1CCN(S(=O)(=O)c2cccc(C(=O)OCC(=O)N(Cc3ccccc3)C(C)(C)C)c2)CC1	MCF10A rerep 7.31µM
CCOc1ccc(NC(=O)CCC(=O)c2ccc(Br)cc2)cc1	SW480 rereplic 0.65µM
CCOc1ccc(N=C2NC(=O)S/C2=C\c2ccc(N(C)C)cc2)cc1	SW480 rereplic inconclusive, KB-V1 cytotox 21µM, PTAP TSG101 blk inconclusive, PINK1 expr mod inconclusive
Cc1cc(O)c(C(=O)/C=C/c2cccc([N+](=O)[O-])c2)c(=O)o1	MCF10A rerep inconclusive
COC(=O)c1ccc(C(=O)NC2CCSc3ccccc32)cc1 (stereo not drawn)	none
Cc1ccc(/C=C/C(=O)c2ccccc(=O)c2O)cc1C	SW480 rereplic inconclusive, KB-3-1 cytotox 9.2µM, KB-V1 cytotox 20.6µM, MCF10A rerep 20.6µM
Cc1nn(C)cc1C(C(=O)NC1CCCCC1)N(C(=O)Cc1cccs1)c1ccc(C(C)C)cc1 (stereo not drawn)	KB-3-1 cytotox inconclusive, KB-V1 cytotox 2.91µM, MCF10A rerep inconclusive
CC(C)CN(CC(C)C)S(=O)(=O)N1CCC(C(=O)NCc2cccs2)CC1	KB-V1 cytotox inconclusive, MCF10A rerep inconclusive
O=C(Nc1cccc(F)c1)C1CCCCC1	KB-V1 cytotox inconclusive
Cc1onc(C(=O)N2CCN(C(c3ccccc3)c3ccccc3)CC2)c1[N+](=O)[O-]	SW480 rereplic 4.1µM
CSc1ncc(C(=O)N2CCN(c3cccc(Cl)c3)CC2)c(C)n1	none (no result: SW480 rereplic, PTAP TSG101 blk, MCF10A rerep)
CC(Oc1cccc(Cl)c1)C(=O)Nc1cc(S(=O)(=O)N2CCOCC2)ccc1N1CCCCC1 (stereo not drawn)	KB-3-1 cytotox inconclusive, KB-V1 cytotox 18µM, MCF10A rerep 13µM
COc1ccc(S(=O)(=O)N2CCC3(CC2)OCCN3S(=O)(=O)c2cccs2)cc1	KB-V1 cytotox 8.2µM
CCCCCCc1cc2cc(C(=O)Nc3cccc(OC)c3)c(=O)oc2cc1O	SW480 rereplic inconclusive, KB-3-1 cytotox 7.31µM, KB-V1 cytotox 6.51µM, MCF10A rerep inconclusive, PINK1 expr mod inconclusive
NNC(=O)c1[nH]c2ccc([N+](=O)[O-])cc2c1-c1ccccc1	SW480 rereplic inconclusive, KB-3-1 cytotox inconclusive, MCF10A rerep inconclusive
CCS(=O)(=O)N1CCN(C(=O)c2ccco2)CC1	MCF10A rerep 8.2µM (no result: PINK1 expr mod)
CCCCCCc1cc2cc(S(=O)(=O)c3ccc(F)c(Cl)c3)c(=O)oc2cc1O	SW480 rereplic 2.59µM, KB-V1 cytotox 14.6µM, MCF10A rerep inconclusive, PINK1 expr mod 12.6µM
Cc1ccc(C(=O)COC(=O)C2C3C=CC(C3)C2C(=O)OCC(=O)c2ccc(C)c(C)c2)cc1C (stereo not drawn)	KB-3-1 cytotox inconclusive, KB-V1 cytotox 16µM
Cc1cc(C)cc(Nc2ccc([N+](=O)[O-])nc2[N+](=O)[O-])c1	none
COc1cccc(C2=CC(c3ccc(N(C)C)cc3)n3nnnc3N2)c1 (stereo not drawn)	SW480 rereplic inconclusive, KB-3-1 cytotox 18.4µM, KB-V1 cytotox 13µM, MCF10A rerep 16.4µM
Cn1c(CN2CCCCC2)nc2cc(NC(=O)c3ccc(Cl)cc3)ccc21	SW480 rereplic inconclusive, KB-3-1 cytotox inconclusive, KB-V1 cytotox inconclusive, MCF10A rerep 23.1µM
Cc1[nH]n(-c2ccccc2)c(=O)c1C(C[N+](=O)[O-])c1ccc(Br)cc1 (stereo not drawn)	SW480 rereplic inconclusive, MCF10A rerep 3.26µM
COc1ccc(CN2C(=O)CS/C2=N/N=C/c2ccccc2)cc1	none
CCOc1ccccc1CNC(=O)c1ccc2c(c1)nc1n2CCCCC1	none (no result: SW480 rereplic, PTAP TSG101 blk, MCF10A rerep)
O=[N+]([O-])c1cc(/C=N/N2CCN(C3c4ccccc4-c4ccccc43)CC2)ccc1Cl	KB-3-1 cytotox 21µM, KB-V1 cytotox inconclusive
COCCNC(=S)N/N=C/c1ccc(-c2ccc([N+](=O)[O-])cc2)o1	KB-V1 cytotox inconclusive, PTAP TSG101 blk inconclusive, MCF10A rerep inconclusive, PINK1 expr mod 45µM
CC1=C(c2ccc(C)c(C)c2)S(=O)(=O)N=C1N1CCC(C(=O)N2CCC(C(N)=O)CC2)CC1	none (no result: SW480 rereplic, PTAP TSG101 blk, MCF10A rerep)
Cc1ccc(-c2cc(C(=O)N/N=C/c3c[nH]c4ccccc34)[nH]n2)cc1	SW480 rereplic 3.3µM, KB-3-1 cytotox 5.2µM, KB-V1 cytotox 10µM, MCF10A rerep inconclusive
O=C1NC(=O)[C@@]2(CCOc3ccc(F)cc32)N1	none (no result: KB-3-1 cytotox, KB-V1 cytotox, PTAP TSG101 blk, PINK1 expr mod)
CC1(C)Cc2c(ccc3ccccc23)C2=C(C(=O)N3CCCC3)C(=O)C(=O)N21	MCF10A rerep 20.6µM
COc1ccccc1C(=O)N1CCOc2ccc(CN3CCN(Cc4ccccn4)CC3)cc2C1	none (no result: SW480 rereplic, KB-3-1 cytotox, KB-V1 cytotox, PTAP TSG101 blk, MCF10A rerep)
Cc1ccc(NS(=O)(=O)c2ccc(-c3cnc(C4CC4)o3)cc2)cc1N(C)C	none (no result: SW480 rereplic, PTAP TSG101 blk, MCF10A rerep)
O=C(Nc1ccccc1)Nc1ccc(Cl)c([N+](=O)[O-])c1	SW480 rereplic inconclusive, KB-3-1 cytotox inconclusive, KB-V1 cytotox inconclusive, MCF10A rerep 14.6µM

Bioassay records as filed in PubChem BioAssay.
